Experimental data as given in PubChem BioAssay AID743143 (Broad Institute, 2013).
Potency and affinity values are given separately. A number with no mark means an inactive call.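 Rule for the calls: active = falling signal curve whose fitted half-maximal dose lies at or below the top valid tested dose; inconclusive = flat fit showing 30 to 70% loss, or poor fit; inactive = rising signal, flat within 30%, or half-maximal dose above top.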

assay: viability reduction in hepatoma cells – cell-based, ATP luminescence, dry powder, Set4, cytotoxicity control, dose response (AID 743143); settings: HepG2 viability, CellTiter-Glo ATP luminescence, 72 h; series mostly up to 26 µM; activity change, negative = cytotoxicity: at the top concentration

Point of comparison: O=C(CNC(=O)c1ccc(OC(F)(F)F)cc1)N[C@@H]1CCCc2ccccc21, “activity change, negative = cytotoxicity” value 11.1%. Against it:
- O=C(CNC(=O)c1ccc(Cl)cc1)N[C@@H]1CCCc2ccccc21 — lower, 1.92%
- COc1ccccc1C(=O)NCCC(=O)NC1CCCc2ccccc21 (stereo not given) — higher, 15.7%
- O=C(CCNC(=O)c1ccccc1)N[C@@H]1CCCc2ccccc21 — lower, 5.01%
- N#Cc1ccc(C(=O)NCCC(=O)N[C@@H]2CCCc3ccccc32)cc1 — lower, -2.19%
- O=C(CNC(=O)c1ccc(C(F)(F)F)cc1)N[C@@H]1CCCc2ccccc21 — higher, 18.8%
- CN(C(=O)CCNC(=O)c1ccc(F)cc1F)C1CCCc2ccccc21 (stereo not given) — higher, 17.2%
- O=C(CCNC(=O)c1ccccc1Cl)NC1CCCc2ccccc21 (stereo not given) — lower, -8.4%
- O=C(NC1CCOc2ccccc21)C1CCCN(C(=O)c2ccc(Cl)cc2)C1 (stereo not given) — lower, -10.2%
- O=C(CCNC(=O)c1ccc(F)cc1)N[C@@H]1CCCc2ccccc21 — lower, 10.7%
- O=C(CCCNC(=O)c1ccc(Cl)cc1)N[C@@H]1CCCc2ccccc21 — lower, 0.579%
- NCCC(=O)N[C@@H]1CCCc2ccccc21 — higher, 18.8%
- O=C(CCNC(=O)c1cccc(Cl)c1)N[C@@H]1CCCc2ccccc21 — lower, 0.415%
- O=C(CCNC(=O)c1ccc(Cl)c(Cl)c1)N[C@@H]1CCCc2ccccc21 — lower, -13.4%
- CC(CC(=O)N(C)C1CCCc2ccccc21)NC(=O)c1ccccc1 (stereo not given) — lower, -9.54%
- O=C(CCNC(=O)c1ccc(Cl)cc1)N[C@@H]1CCc2ccccc21 — lower, 10.8%
- O=C(CCCNC(=O)c1ccc(C(F)(F)F)cc1)N[C@@H]1CCCc2ccccc21 — lower, -4.36%
- CC(NC(=O)CCNC(=O)c1ccc(Cl)cc1)c1ccc2c(c1)OCO2 (stereo not given) — lower, 1.46%
- CC(NC(=O)CCNC(=O)c1ccc(Cl)cc1)c1ccc(F)cc1 (stereo not given) — lower, -1.19%
- COc1ccc(C(=O)NCCC(=O)N[C@@H]2CCCc3ccccc32)cc1 — lower, -11.5%
- COc1ccccc1C(C)NC(=O)CCNC(=O)c1ccc(Cl)cc1 (stereo not given) — higher, 17.3%
- Cc1ccc(C(=O)NCCC(=O)N[C@@H]2CCCc3ccccc32)cc1 — lower, -0.842%
- O=C(NC1CCc2ccccc21)C1CCCN(C(=O)c2ccc(Cl)cc2)C1 (stereo not given) — lower, -6.73%
- CC(c1ccccc1)N(C)C(=O)CCNC(=O)c1ccc(Cl)cc1 (stereo not given) — higher, 20.6%
- CC(CC(=O)NC1CCCc2ccccc21)NC(=O)c1ccccc1 (stereo not given) — lower, -8.93%
- O=C(CCNC(=O)c1ccc(Cl)cc1)N[C@@H]1CCCc2ccccc21 — lower, -3.06%
- Cc1cccc(C(=O)NCCC(=O)NC2CCCc3ccccc32)c1 (stereo not given) — lower, 10.8%
- O=C(CCNC(=O)c1ccc(Cl)cc1)NC1CCCCC1 — lower, 8.22%
- C[C@@H](NC(=O)CCNC(=O)c1ccc(Cl)cc1)c1ccccc1 — lower, -1.89%
- CC(C)(C)OC(=O)NCCC(=O)N[C@H]1CCCc2ccccc21 — lower, -10%
- O=C(CCCNC(=O)c1ccc(OC(F)(F)F)cc1)N[C@@H]1CCCc2ccccc21 — lower, -5.35%
- CC(NC(=O)C1CCCN(C(=O)c2ccc(Cl)cc2)C1)c1ccccc1 (stereo not given) — lower, 1.33%
- CC(=O)NCCC(=O)N[C@@H]1CCCc2ccccc21 — lower, -4.47%
- O=C(Cc1ccc(Cl)cc1)NCCC(=O)N[C@@H]1CCCc2ccccc21 — lower, 7.64%
- O=C(CCNC(=O)c1ccc(C(F)(F)F)cc1)N[C@@H]1CCCc2ccccc21 — lower, -0.327%
- O=C(CCNC(=O)c1ccc2c(c1)OC(F)(F)O2)N[C@@H]1CCCc2ccccc21 — lower, -0.347%
- O=C(CCNC(=O)c1ccc(OC(F)(F)F)cc1)N[C@@H]1CCCc2ccccc21 — lower, -18.2%
- CC(C)(C)OC(=O)NCCC(=O)N[C@@H]1CCCc2ccccc21 — higher, 30.2%
- O=C(CCNC(=O)c1ccc(Cl)cc1)NC1CCCc2ccccc21 (stereo not given) — lower, -25.1%
- O=C(CCNC(=O)c1ccc(Cl)cc1)N[C@H]1CCCc2ccccc21 — lower, -7.67%
